Most compounds without a hit are left out; they make up all but 0.32% or so of the library.
TRPV1 ag: human TRPV1 agonism | Q8NER1 | TRPV1-expressing cells, Fluo-8 calcium influx, agonist mode | activation, % at 8.33 µM | actives 0.19% (n = 320,000) | AID 540275; in the data active means activation above about 80%; inconclusive means between about 30% and that limit; further: 0% is about no effect
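Fluo-8 calcium influx in TRPV1-expressing cells, kinetic read (ex 480/em 520 nm). Compound added and read 3 min for agonist activity, followed by capsaicin at EC20 final and 2 min further read for enhancement.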
TRPV1 potentiator: enhances activation of the human vanilloid receptor TRPV1. actives 0.02% (n = 320,000). TRPV1-expressing cells, Fluo-8 calcium influx, capsaicin EC20 potentiation. potentiation, % at 8.33 µM; in the data active means potentiation above about 80%; inconclusive means between about 30% and that limit; further: 0% is about no effect
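TRPV1-expressing cells were cultured overnight at 35.5C and loaded with Fluo-8 calcium dye for 40 to 90 min at room temperature. After a 10 s baseline, compound was added and calcium influx was read kinetically for 3 min (ex 480/em 520 nm).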
Menin-MLL TR inh: displaces Texas Red mutant MLL peptide from human menin; Menin + Texas Red MLL mutant peptide, fluorescence polarization; actives 0.23% (n = 270,000); Potency, µM (highest dose often 61.6 µM), without a hit: top-dose FP activity change, negative = inhibition, hits mostly inhibitors; active means well fitted inhibition curve with a large enough effect in the polarisation, with a control signal flat, not every such curve was filed as active; inconclusive means small, poorly fitted or top-dose-only effect, or effect the other way, or a change in a side signal; inactive means no such curve, though single readings can be large or run the other way; the % refers to the polarisation; further: potency means the concentration at half of the fitted maximal effect; % of control where 0% means no effect
Menin-MLL FL inh: menin-MLL binding inhibition, fluorescein peptide. Fluorescence polarization, fluorescein-MLL peptide displacement from menin. FP activity change, % at 61.4 µM. 290,000 tested, under 10 active; active means well fitted curve in the direction sought with a large enough effect in the polarisation, not every such curve was filed as active; inconclusive means small, poorly fitted or top-dose-only effect, or effect the other way, or a change in a side signal; inactive means no such curve, though single readings can be large or run the other way; the % refers to the polarisation; further: % of control where 0% means no effect
MLL CXXC-DNA inh: blocks binding of human MLL CXXC domain to DNA | actives 0.037% (n = 290,000) | Q03164 | AID 2662 | Potency, µM (doses to about 115 µM), for the others: at the highest dose activity change, negative = inhibition, usual class: inhibitors | MLL-CXXC / FITC-HOXA9 DNA fluorescence polarization; active means well fitted inhibition curve with a large enough effect in the polarisation, with a control signal flat, not every such curve was filed as active; inconclusive means small, poorly fitted or top-dose-only effect, or effect the other way, or a change in a side signal; inactive means no such curve, though single readings can be large or run the other way; the % refers to the polarisation; further: potency means the concentration at half of the fitted maximal effect
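Fluorescence polarization: 7 uM MLL-CXXC (stock) preincubated 5 min with compounds, then 50 nM fluorescein-HOX-A9 DNA (stock) added; 30 min ambient. Buffer 50 mM Tris-HCl pH 7.5, 50 mM NaCl, 1 mM DTT, 0.05% BSA.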
Active calls of the source: *; u = inconclusive; x = no result shown.

SMILES	TRPV1 ag	TRPV1 potentiator	Menin-MLL TR inh	Menin-MLL FL inh	MLL CXXC-DNA inh
CC[C@H](C)[C@H](NC(=O)[C@H](CO)NC(=O)[C@H](CC(C)C)NC(=O)[C@H](CO)NC(=O)[C@@H]1CCCN1C(=O)[C@H](CC(N)=O)NC(=O)[C@@H](N)CC(=O)O)C(=O)N[C@@H](CC(=O)O)C(=O)N[C@@H](CC(C)C)C(=O)N[C@H](C(=O)N[C@@H](Cc1ccccc1)C(=O)N[C@@H](Cc1cnc[nH]1)C(=O)N[C@@H](CC(C)C)C(=O)N[C@@H](CC(C)C)C(=O)N[C@@H](CCCNC(=N)N)C(=O)N[C@H](C(=O)N[C@@H](CC(C)C)C(=O)N[C@@H](CC(C)C)C(=O)N[C@@H](CCC(=O)O)C(=O)N[C@@H](CC(C)C)C(=O)N[C@@H](C)C(=O)N[C@@H](CCCNC(=N)N)C(=O)N[C@H](C(=O)N[C@@H](CCC(N)=O)C(=O)N[C@@H](CO)C(=O)N[C@@H](CCC(N)=O)C(=O)N[C@@H](CCCNC(=N)N)C(=O)N[C@@H](CCC(=O)O)C(=O)N[C@@H](CCCNC(=N)N)C(=O)N[C@@H](C)C(=O)N[C@@H](CCC(=O)O)C(=O)N[C@@H](CCC(N)=O)C(=O)N[C@@H](CC(N)=O)C(=O)N[C@@H](CCCNC(=N)N)C(=O)N[C@H](C(=O)N[C@H](C(=O)N[C@@H](Cc1ccccc1)C(=O)N[C@@H](CC(=O)O)C(=O)N[C@@H](CO)C(=O)N[C@H](C(N)=O)C(C)C)[C@@H](C)CC)[C@@H](C)CC)[C@@H](C)O)[C@@H](C)O)[C@@H](C)O	x	x	-9%	-3	x
NCCCCCCCCCCNCCCN	x	x	-4%	0	x
O=C(O)c1ccccc1OS(=O)(=O)O	x	x	3%	0	x
CN(C)c1ccc(N=Cc2nc(-c3ccccc3)oc2OC(=O)c2cccc(Cl)c2)cc1	80*	-11	u	u	32%
COc1ccc(CNC(=O)COc2cc3c(c4oc(=O)cc(C)c24)CCC(C)(C)O3)cc1OC	81*	5	-6%	-2	-3%
COc1ccc2c(c1)CCc1c(C(=O)N3CCOCC3)noc1-2	81*	-15	0%	1	4%
Cc1cccc2c1NC(C)CC2C (configuration not stated)	-2	0	25µM*	-3	-1%
CS[C@@H]1SC[C@H]2C(=O)N(C)C(C(C)C)C(=O)OC[C@@H](NC(=O)c3cnc4ccccc4n3)C(=O)N[C@@H](C)C(=O)N(C)[C@H]1C(=O)N(C)C(C(C)C)C(=O)OC[C@@H](NC(=O)c1cnc3ccccc3n1)C(=O)N[C@@H](C)C(=O)N2C (some centres not stated)	x	x	u	1	x
CC[C@H](C)[C@H](NC(=O)[C@H](CCC(=O)O)NC(=O)CNC(=O)[C@@H](NC(=O)[C@@H]1CCCN1C(=O)[C@@H](NC(=O)[C@@H]1CCCN1C(=O)[C@@H]1CCCN1C(=O)[C@H](CC(N)=O)NC(=O)[C@H](CC(N)=O)NC(=O)[C@@H](NC(=O)[C@H](CCSC)NC(=O)[C@H](Cc1c[nH]c2ccccc12)NC(=O)CNC(=O)[C@@H](NC(=O)[C@H](CCC(N)=O)NC(=O)[C@@H](N)CCC(=O)O)[C@@H](C)CC)[C@@H](C)O)[C@@H](C)CC)C(C)C)C(=O)O	x	x	-11%	-5	x
CCCCCCC(=O)Nc1ccc(C(=O)N/N=C/c2cccnc2)cc1	86*	13	11%	-3	6%
COc1ccc(NC(=O)C2CCCN(c3nccc(C)n3)C2)cc1 (configuration not stated)	94*	22	13%	-1	4%
COc1cccc(/C=C/C(=O)Nc2cccc(C(C)=O)c2)c1OC	90*	-16	5%	0	14%
CCn1c(CSc2nnc(-c3ccncc3)n2C)nc2cc(C(=O)O)ccc21	-1	-2	x	-16	-25%
O=C(O)c1csc(-c2ccc(Cl)cc2)n1	1	0	-9%	-1	-10%
Cc1cc(=O)oc2c3c(cc(OCC(=O)NCc4ccncc4)c12)OC(C)(C)CC3	u	-27	u	-11	-7%
COc1ccc(CNC(=O)Nc2ccc([N+](=O)[O-])cc2)cc1	x	x	-48%	-7	x
CCCCNc1ccc2c3c(cccc13)C(=O)N(CCCC)C2=O	92*	-5	x	u	u
N#Cc1ccc(/C=C\c2nccc3c2[nH]c2ccccc23)cc1	90*	-2	-12%	11	10%
COc1ccc(-c2csc(NC(=O)CSc3nnnn3C)n2)cc1OC	1	-7	x	x	x
Cc1ccc(N)c(Cl)c1	x	x	9%	5	x
O=C1CCCC/C1=C\Nc1ccc(O)cc1	-7	6	32µM*	1	4%
O=C(Nc1ccc(Cl)cc1)c1csc(-c2ccncc2)n1	26	-10	26%	-6	0%
Cc1ccc(NC(=O)c2ccc(S(=O)(=O)N3CCCCC3)cc2)cc1	u	-28	-10%	-1	15%
O=C(CCC(=O)c1ccc(F)cc1)Nc1cccnc1	3	1	-1%	0	-8%
COc1cc(/C=N/NS(=O)(=O)c2ccc(C)c([N+](=O)[O-])c2)cc([N+](=O)[O-])c1O	-5	5	25µM*	-8	8%
SMILES	TRPV1 ag	TRPV1 potentiator	Menin-MLL TR inh	Menin-MLL FL inh	MLL CXXC-DNA inh
CC(C)(C)c1cc(NC(=O)c2cccc(S(=O)(=O)N3CCOCC3)c2)no1	80*	-7	8%	7	1%
Cc1ccc(C(=O)Nc2nc(-c3cccnc3)cs2)o1	7	-4	8%	4	8%
O=C(Cc1ccccc1)Nc1nc(-c2cccs2)cs1	94*	-7	u	6	-3%
CC(C)n1c(N2CCN(C(=O)Nc3ccc(F)cc3F)CC2)nc2ccccc21	2	7	18%	4	-2%
CC(C)(C)c1ccc(C(=O)NNC(=O)C2CCCCC2)cc1	90*	-17	-2%	-2	-4%
Cc1nc2cc(-c3cccc(F)c3)nn2c(N2CCN(C(=O)c3ccco3)CC2)c1C	81*	-20	4%	0	45%
O=C(Nc1nc(-c2ccc3c(c2)Cc2ccccc2-3)cs1)c1ccccc1	1	-7	16µM*	2	5%
CCOC(=O)[C@H]1[C@H]2COc3ccc(OC)cc3[C@@H]2N2C(=O)c3cc(OC)ccc3NC(=O)[C@@]12C	97*	5	x	x	x
CCCCc1ccc(NC(=O)Nc2cccnc2)cc1	85*	6	u	-4	u
CCOC(=O)[C@H]1[C@H]2COc3ccc(OC)cc3[C@@H]2N2C(=O)c3ccccc3NC(=O)[C@@]12C	100*	-7	x	x	x
COc1ccc(NC=O)c(C(=O)CCNC(C)=O)c1	x	x	-1%	-1	x
O=C(Nc1nc2ccccc2[nH]1)c1cccc(S(=O)(=O)N2CCOCC2)c1	80*	-26	4%	1	18%
Cc1ccc(NCc2ccccc2O)cc1	0	3	12%	0	-9%
O=C(Nc1ccccc1)c1cc2ccccc2o1	u	-8	14%	0	-4%
C[C@H](NC(=O)Cc1cc(F)cc(F)c1)C(=O)N[C@@H](C(=O)OC(C)(C)C)c1ccccc1	x	x	u	2	x
Cc1cc(F)ccc1S(=O)(=O)Nc1ccccc1C(=O)Nc1ccccc1-c1nc2ccccc2[nH]1	-2	-1	14µM*	14	6%
O=C(Cc1ccccc1F)Nc1nc(-c2cccs2)cs1	81*	-2	u	2	-2%
CC(=O)c1ccc(C(=O)N2CCCC(Nc3ccc(C(C)C)cc3)C2)s1 (configuration not stated)	u	-16	x	x	4%

Source: PubChem (National Center for Advancing Translational Sciences (NCATS))
